# This is a sample that favours compounds with a hit; in the whole collection about 4.7% have one here.
# TRHR ag = activates the human TRH receptor; P34981; TRHR cells, calcium flux fluo-8, FDSS agonist mode; activation, % at 2 µM; 0.18% of 360,000 active; AID 493084; also: 0% is about no effect
#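 TRHR-expressing cells loaded with fluo-8 calcium dye; 23 nL library compound pin-transferred, kinetic FDSS fluorescence (Ex 480/Em 530) recorded about 180 s for agonist-induced calcium release, before a 10 nM TRH EC20 addition for potentiator mode.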
# D1 antag = human D1 dopamine receptor antagonism; P21728; 3.2% of 360,000 active; activity change, negative = inhibition, % at 10 µM; HEK293 TREx D1 cells, calcium flux, dopamine EC80; hits give low values; in the data active = activity change below about -30%; also: % is scaled to controls: 0 for no effect and ±100 for the full control effect
# Target sequence (P21728 whole entry, looked up): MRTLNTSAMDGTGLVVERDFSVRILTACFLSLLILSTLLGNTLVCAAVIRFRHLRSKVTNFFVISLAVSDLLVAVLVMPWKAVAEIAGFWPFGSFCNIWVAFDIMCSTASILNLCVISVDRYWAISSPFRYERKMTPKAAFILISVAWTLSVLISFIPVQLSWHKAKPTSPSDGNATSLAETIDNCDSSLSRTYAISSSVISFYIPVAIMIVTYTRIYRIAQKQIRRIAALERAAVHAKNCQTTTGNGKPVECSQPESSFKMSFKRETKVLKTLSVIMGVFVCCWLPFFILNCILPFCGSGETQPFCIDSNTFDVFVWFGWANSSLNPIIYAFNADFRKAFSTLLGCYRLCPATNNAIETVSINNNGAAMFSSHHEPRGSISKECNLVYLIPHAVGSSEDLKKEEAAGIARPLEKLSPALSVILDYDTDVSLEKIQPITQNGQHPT
#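 Allosteric or orthosteric antagonism assessed as attenuation of the calcium response to EC80 dopamine, added 180 s after compound, in induced HEK293 Trex D1 cells loaded with no-wash calcium dye.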
# TRHR enhancer = allosteric enhancers of human TRH receptor; TRHR cells, fluo-8 calcium fluorescence, EC20 TRH enhancement; P34981; 0.66% of 360,000 active; enhancement, % at 2 µM; in the data active = enhancement above about 30%; also: 0% is about no effect
#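 TRHR-expressing cells loaded with fluo-8 calcium dye were read kinetically (ex 480/em 530) during compound addition, then stimulated with an EC20 of TRH (10 nM final). Enhancement of the Gq-mediated intracellular calcium response was scored.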
# D1 agonist = human D1 receptor agonism; P21728; HEK293 T-REx D1 cells, calcium flux, agonist mode; activation, % at 2 µM; 1% of 360,000 active; AID 504660; also: 0% is about no effect
#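 Agonism was scored from calcium flux recorded over 180 s (1 read/s) after pintool compound addition, following a 10-cycle baseline. Cells were inducible force-coupled HEK293 TREx D1, plated overnight at 30 C and loaded with no-wash calcium dye.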
# D1 potentiator = potentiators of human D1 dopamine receptor; potentiation, % at 10 µM; HEK293 TREx D1 cells, calcium flux, dopamine EC20 potentiation; P21728; 0.036% of 360,000 active; in the data active = potentiation above about 30%; also: 0% is about no effect
# Starred values were filed as active, the others as inactive; · = no result shown. Rule as the data show it, unless noted: active = activation above about 30%; inactive = the rest.
SMILES,TRHR ag,D1 antag,TRHR enhancer,D1 agonist,D1 potentiator
CCN(CC)c1ccc(NC(=O)c2ccco2)c(C)c1,0,-14,4,-2,4
COCCN(Cc1cn(C)nc1-c1ccc(Oc2ccccc2)cc1)C(C)C,0,-8,2,1,-1
Cc1ccc(OCc2cc(C(=O)N(CCO)Cc3cccs3)no2)cc1C,0,-45*,11,17,-8
Cc1ccc(O)c(NC(=O)c2cccc(S(=O)(=O)N3CCCCC3)c2)c1,0,17,2,6,-3
O=C(NCc1ccccc1CN1CCCC1)C1CCN(S(=O)(=O)c2ccc(F)c(F)c2)CC1,1,-17,-9,1,-10
CC(C)(C)NC(=O)C(=O)N/N=C/c1cccs1,1,-1,-3,1,-5
Cc1cc(C)cc(NC(=O)CSc2nnc(-c3cc(C)[nH]n3)n2N)c1,-1,-6,0,1,-2
O=C(c1cc(-c2ccc(F)cc2)no1)N1CCN(Cc2ccc3c(c2)OCO3)CC1,0,-22,-6,7,-4
CC(C)CC(=O)Nc1cc(-c2ccccc2F)nn1-c1ccccc1,0,-17,17,0,0
NC(=O)c1cc2ccccc2oc1=NCc1ccccc1,0,11,0,-1,-1
O=C(NCCc1ccccc1)C(=O)NCC(c1cccs1)S(=O)(=O)c1cccs1 (stereo not given),0,·,3,25,-2
CCCCN(CCCNc1ncnc2nc[nH]c12)c1ccccc1,0,-14,-4,8,-6
COc1ccccc1N1CCN(C(=O)c2cc(S(=O)(=O)N3CCOCC3)ccc2C)CC1,0,-14,-2,0,-6
COC(=O)c1ccc(/C=C(\C#N)c2nc3ccccc3s2)cc1,15,26,3,56*,2
Cc1ccccc1NC(=O)COC(=O)c1cccnc1,0,-16,-2,3,6
CCn1c(SCC(=O)Nc2ccccc2C)nc2nc3c(cc2c1=O)COC(C)(C)C3,-1,0,9,1,-2
N#Cc1ccsc1NC(=O)c1ccc(Cl)c([N+](=O)[O-])c1,12,-38*,1,39*,-1
O=C(c1ccc2c(c1)OCO2)N1CCC(Cc2ccccc2)CC1,-1,-40*,3,7,-5
Cc1ccc(NC(=S)NC2CCCCC2)cc1S(=O)(=O)N(C)C,0,-34*,-1,28,-8
CCc1ccc2c(CN(C)Cc3ccccc3OC)cc(=O)oc2c1,-1,-31*,0,3,-6
CCN(CC)CCNC(=O)c1c(C)oc2ncn(C)c(=O)c12,3,-29,12,0,-5
Cc1ccc(NC(=O)Cn2c(=O)n(Cc3nc(-c4ccccc4)no3)c(=O)c3cc4c(cc32)OCO4)cc1C,1,0,3,2,2
CCN(CC)c1ccc2cc(-c3nc(-c4cc(OC)c(OC)c(OC)c4)no3)c(=O)oc2c1,122*,-29,13,153*,-1
CC1CCCC(C)N1C(=O)COC(=O)CNC(=O)c1ccc(Cl)cc1Cl (stereo not given),0,-4,34*,4,-5
Cc1ccc(O)c(NC(=O)c2ccc(Br)c(S(=O)(=O)N3CCCCC3)c2)c1,-1,-58*,-1,14,-2
SMILES,TRHR ag,D1 antag,TRHR enhancer,D1 agonist,D1 potentiator
CC(C)(C)OC(=O)NCC(=O)NNC(=O)c1cc2ccccc2[nH]1,1,-59*,-2,1,2
CCOc1ccc(N(CC(=O)N2CCOCC2)S(=O)(=O)c2ccc(SC)cc2)cc1,-1,-7,5,2,5
CCC(C(=O)Nc1ccc(C(C)=O)cc1)n1c(C)c2cnn(-c3ccccc3)c(=O)c2c1C (stereo not given),6,-4,-3,51*,-2
COC(=O)c1sc(NC(=O)COc2cccnc2[N+](=O)[O-])c(C(=O)OC)c1C,0,16,-8,0,-4
COCCNC(=O)c1cc(-c2ccccc2OC)on1,0,12,-2,1,-5
CCOC(=O)c1c(C)sc(-c2c(-c3ccc4c(c3)OCCO4)[nH]c3c2c(=O)n(C)c(=O)n3C)c1O,-1,-14,5,-2,-1
Cc1ccc2cn[nH]c2c1NC(N)=S,0,-36*,2,0,-7
O=C(O)CSCCc1ccccn1,0,-82*,-20,0,-7
CCCn1c(SCC(=O)NC2CCC(C)CC2)n[nH]c1=O (stereo not given),1,12,-2,2,-6
COc1ccc(CCNC(=O)C(=O)NCC2OCCN2S(=O)(=O)c2ccc3c(c2)OCCO3)cc1 (stereo not given),0,10,9,0,4
C/C=C(\C)C(=O)Nc1cccc(C2=NOC3(C2)C[C@H](C(N)=O)N(C(=O)CC#N)C3)c1 (stereo not given in full),0,-48*,24,2,-5
Cc1ccc(CSCc2ccc(C(=O)NCCc3ccc(Cl)cc3)o2)cc1,3,-41*,2,25,-3
CCc1nnc(NC(=O)CSc2nnc(CNc3cccc(C)c3)n2-c2ccccc2)s1,1,-31*,-4,1,-3
CC(=O)c1cccc(NC(=O)COC(=O)CCc2ccc(S(=O)(=O)N3CCOCC3)cc2)c1,0,-9,-4,4,0
CCOc1ccc(NC(=O)C(Cc2ccccc2)NC(=O)C2CCCCC2)cc1 (stereo not given),0,37,1,1,5
Cc1ccccc1NC(=O)COC(=O)c1ccc(CSc2ccc(Cl)cc2)cc1,0,-15,-5,179*,-13
COc1ccc(Nc2c(-c3ccc(OC)cc3)nc3cnccn23)cc1,-1,4,34*,-1,-3
O=C(Cc1ccccc1F)Nc1cccc2cccnc12,0,5,6,-1,-1
Cc1ccc(-c2noc(CCC(=O)NCC3CCN(Cc4cccc(C)c4)CC3)n2)cc1,4,-24,6,51*,-10
CCOC(=O)c1c(-c2ccc(OC)cc2)csc1NC(=O)CCN1C(=O)c2ccccc2C1=O,-1,1,3,5,-3
COc1ccc(/C=C/c2nc(C#N)c(NCCN(C)C)o2)cc1OC,0,-30*,-1,-3,-3
Cc1ccc(S(=O)(=O)c2nc(Nc3nccs3)sc2Cl)cc1,1,4,30*,2,0
CCc1ccccc1-n1nnc(-c2nsc(NC(=O)c3ccc(C)c(C)c3)n2)c1C,34*,20,-6,5,12
c1ccc(CN2OCC3Cn4c(nc5ccccc54)C32)cc1 (stereo not given),0,33,-2,2,-3

# High-throughput results deposited in PubChem BioAssay by National Center for Advancing Translational Sciences (NCATS).
